Shown are actives, neighbours in structure and some others; about 21% of the full set was active somewhere.
CYP2C9 inh – inhibitors of human CYP2C9. inhibition, % at 5 µM. hit rate 20% among 96,000. CYP2C9 Supersomes, luciferin-H conversion, luminescence;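 active = blocking of liver enzyme CYP2C9 beyond about 50% at 5 µM, limit read from the data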
Target sequence (P11712 whole entry, looked up): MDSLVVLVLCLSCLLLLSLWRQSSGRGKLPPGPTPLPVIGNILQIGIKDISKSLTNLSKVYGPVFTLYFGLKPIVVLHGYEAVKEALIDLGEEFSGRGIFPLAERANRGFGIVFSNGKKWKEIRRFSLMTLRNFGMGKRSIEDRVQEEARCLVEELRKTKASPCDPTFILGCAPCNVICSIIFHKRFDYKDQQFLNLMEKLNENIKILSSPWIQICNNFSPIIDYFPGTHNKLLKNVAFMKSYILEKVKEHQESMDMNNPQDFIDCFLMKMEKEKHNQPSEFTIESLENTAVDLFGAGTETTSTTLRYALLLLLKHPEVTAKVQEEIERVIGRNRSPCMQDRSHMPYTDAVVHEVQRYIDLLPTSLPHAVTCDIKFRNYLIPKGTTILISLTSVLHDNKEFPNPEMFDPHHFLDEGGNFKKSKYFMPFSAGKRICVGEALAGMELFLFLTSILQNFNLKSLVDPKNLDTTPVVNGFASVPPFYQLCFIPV
MRP resist rev – MRP-mediated drug resistance reversal; hit rate 0.04% among 85,000; H69AR cells + 2 uM doxorubicin, CellTiter-Glo, 72 h; differential viability (reversal), % at 10 µM;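 active = viability drop by adding the cancer drug above about 55%, with treated viability meeting a 40% cutoff, limit read from the data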;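 also: viability without doxorubicin minus viability with 2 µM doxorubicin for each compound; larger differential means the compound sensitizes cells more to doxorubicin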
CYP2C19 inh – human CYP2C19 inhibition; P33261; CYP2C19 Supersomes, luciferin-H EGE luminescence, 30 min; inhibition, % at 5 µM; hit rate 21% among 96,000; AID 778;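 active = CYP2C19 inhibition above a set limit at 5 µM in the primary screen, cut at about 50% in these data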;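 also: plate controls were negative control wells for no effect and 2.5 mM tranylcypromine positive control for full effect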
MRP-1 activ – activates MRP-1 | hit rate 0.61% among 140,000 | viability increase, % at 10 µM | H69AR cells + doxorubicin, viability rescue, CellTiter-Glo;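 active = viability gain under doxorubicin at or above a set limit, the compound median plus 3 SD, cut at about 4.7% in these data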;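 also: MRP-1 overexpressing cells given doxorubicin 25 µM after compound pretreatment; 18-22 h compound pretreatment then 72 h with doxorubicin before readout; 0% = doxorubicin-only wells and 100% = vehicle-treated cells without doxorubicin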
CYP2C9 activ – increases human cytochrome P450 2C9 activity; recombinant CYP2C9, luciferin-H conversion, luminescence; active compounds read high; factor 1 = untreated enzyme, 0 = blocked; activation factor at 5 µM; hit rate 1.4% among 96,000;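 active = activation factor of 2 or more for CYP2C9 at a 5 µM dose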;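 also: 0 = sulfaphenazole-blocked wells and 1 = vehicle-only wells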
CYP2C19 activ – increases human CYP2C19 enzyme activity; P33261; recombinant CYP2C19, luciferin-H EGE luminescence; active compounds read high; 0 = fully inhibited enzyme, 1 = untreated enzyme; activation factor at 5 µM; 96,000 tested, under 10 active;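 active = activation factor of at least 2 at 5 µM in the primary screen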;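 also: 0 = wells with 2.5 mM tranylcypromine and 1 = vehicle-only wells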
Active calls of the source: *; · = not tested or not shown.

SMILES | CYP2C9 inh | MRP resist rev | CYP2C19 inh | MRP-1 activ | CYP2C9 activ | CYP2C19 activ
CCC(COC(=O)Nc1cccc(C)c1)NC(=O)OCC(C)C (stereo unspecified) | 55* | 11 | 93* | 1 | 0.4 | 0.1
CCn1c(NCc2ccccn2)nc2ccccc21 | · | 2 | · | -3 | · | ·
Cc1ccc(NC(=O)c2ccc(COc3ccc4c(c3)CCC4)cc2)c(C)c1 | · | · | · | 2 | · | ·
O=C(COc1ccc(Cl)cc1Cl)NCCCn1ccnc1 | 97* | -3 | 100* | -3 | 0 | 0
CCc1ccc(NC(=O)N(CCN2CCOCC2)Cc2ccc3c(c2)CCCN3CC)cc1 | 24 | -6 | 28 | -3 | 0.8 | 0.7
O=C1NC(=NCc2ccccc2)S/C1=C/c1ccc(O)cc1 | · | · | · | -5 | · | ·
CCOC(=O)C1=NNC(C(=O)c2ccc(OC)cc2)C1c1ccccc1 (stereo unspecified) | 52* | 14 | 38 | -3 | 0.5 | 0.6
Cc1c(C(N)=O)sc2ncn(CC(=O)N3CCC(C)CC3)c(=O)c12 | 77* | 8 | 16 | -2 | 0.2 | 0.8
COc1ccc(/C(N)=N/OC(=O)Cc2ccc(C)cc2)cc1OC | · | · | · | -1 | · | ·
Nc1nnc(SCC(=O)N2CCN(Cc3ccccc3)CC2)s1 | 53* | 5 | 68* | -1 | 0.5 | 0.3
Cc1cc(C)nc(SCC(=O)Nc2ccc(N3CCOCC3)c(Cl)c2)n1 | 52* | 7 | 36 | -2 | 0.5 | 0.6
O=C(CSCC(=O)N1CCCCC1)Nc1nc(-c2ccc(Cl)s2)cs1 | 47 | -6 | 58* | -5 | 0.5 | 0.4
COc1ccc(C2CC(=O)c3cnc(NC(=O)c4cc(OC)cc(OC)c4)nc3C2)cc1 (stereo unspecified) | 69* | -10 | 83* | -3 | 0.3 | 0.2
COc1ccc(C(O)c2nc3ccccc3s2)cc1 (stereo unspecified) | 39 | -16 | 62* | -1 | 0.6 | 0.4
COc1ccc(N2CCN(S(=O)(=O)c3cccs3)CC2)cc1 | 36 | 16 | 77* | 0 | 0.6 | 0.2
CCOC(=O)N1CCN(C(=O)c2ccc(CS(=O)(=O)c3ccccc3OC)o2)CC1 | 22 | 15 | -3 | -1 | 0.8 | 1
O=C(Cn1cc2c(n1)CCCC2)Nc1ccccc1Br | 67* | -19 | 90* | -1 | 0.3 | 0.1
NS(=O)(=O)c1ccc(NCc2cc(Cl)ccc2OCc2ccccc2F)cc1 | 28 | · | 7 | -2 | 0.7 | 0.9
O=C(COc1ccc2ccccc2c1)NNC(=O)Cc1cccc2ccccc12 | · | · | · | -5 | · | ·
CS(=O)c1ccccc1COC(=O)Nc1cccc(Cl)c1 (stereo unspecified) | -21 | · | 40 | -3 | 1.2 | 0.6
C=CCn1c(SCc2cccc(C#N)c2)nnc1-c1ccccc1O | 39 | -16 | 100* | -4 | 0.6 | 0
O=C(CSc1nnnn1-c1ccccc1F)Nc1nc2ccccc2s1 | 11 | · | 11 | -3 | 0.9 | 0.9
N#C/C(=C\c1ccccc1)c1nc2ncccc2[nH]1 | 66* | · | 16 | -1 | 0.3 | 0.8
CS(=O)(=O)N1CC(C(=O)NC2CC2)Oc2ccc(Cl)cc21 (stereo unspecified) | 29 | · | 46 | -2 | 0.7 | 0.5
CCOc1ccc2nc(NC3=NC(C)(C)C=C(C)N3)nc(C)c2c1 | 72* | · | 49 | -5 | 0.3 | 0.5
SMILES | CYP2C9 inh | MRP resist rev | CYP2C19 inh | MRP-1 activ | CYP2C9 activ | CYP2C19 activ
Nc1cc(-c2ccc(Br)cc2)nn1S(=O)(=O)c1ccccc1 | 35 | 8 | 8 | -1 | 0.7 | 0.9
COc1cccc(NS(=O)(=O)c2nc3nc(C)cc(C)n3n2)c1 | -7 | 8 | -4 | -2 | 1.1 | 1
COc1ccccc1C1c2c(C)nn(-c3ccccc3)c2NC(=O)C1NC(=O)c1ccccc1 (stereo unspecified) | · | · | · | -4 | · | ·
COc1cc(CCC(=O)Nc2cccc(S(=O)(=O)N(C)C)c2)cc(OC)c1OC | · | · | · | -1 | · | ·
COC(=O)c1cc(NC(=O)Nc2cc(OC)ccc2OC)cc(C(=O)OC)c1 | 51* | -9 | 42 | -2 | 0.5 | 0.6
Cc1cccc(C(C)C)c1NC(=O)c1ccc(CN(c2ccccc2)S(=O)(=O)c2ccccc2)cc1 | · | · | · | -4 | · | ·
COc1ccc(OC)c2c(C)cc(N3CCCN(C)CC3)nc12 | -17 | 3 | 12 | -5 | 1.2 | 0.9
CC(C)(C)n1nnnc1C(c1cccnc1)N(Cc1ccccc1)Cc1cccs1 (stereo unspecified) | 61* | -5 | 48 | -2 | 0.4 | 0.5
O=C1NCCCC2c3c(cc(Br)c(O)c3Br)OC12N1CCCCC1 (stereo unspecified) | 44 | -4 | 97* | 2 | 0.6 | 0
COc1ccc(-c2nnc(SCC(=O)NC(=O)NCc3ccccc3)o2)cc1 | -95 | 5 | 42 | 0 | 1.9 | 0.6
COC(=O)c1ccc(CN2C(=O)c3ccccc3S2(=O)=O)cc1 | 60* | 10 | 84* | -1 | 0.4 | 0.2
CCn1c2ccccc2c2cc(NC(=O)N3CCOCC3)ccc21 | -43 | -2 | 52* | -5 | 1.4 | 0.5
CCN(C(=O)CSc1ncn[nH]1)C1CCCCC1 | 10 | -12 | 13 | -1 | 0.9 | 0.9
O=C(NNS(=O)(=O)c1ccc2ccccc2c1)c1cc(-c2ccccn2)nc2ccccc12 | · | · | · | -3 | · | ·
CCOC(=O)c1c(-c2ccc(C)o2)csc1NC(=S)NC(=O)N(C)C | 53* | · | 18 | -3 | 0.5 | 0.8
COc1ccccc1CNC(=O)CN(c1ccc(C)cc1)S(=O)(=O)c1c(C)n[nH]c1C | 67* | 13 | 67* | 0 | 0.3 | 0.3
COC(=O)c1cn(C(=O)c2cccs2)c2ccccc12 | 59* | 3 | 41 | -1 | 0.4 | 0.6
O=C1c2ccccc2CC1(Cc1ccccc1)Cc1ccccc1 | · | 10 | · | -4 | · | ·
COc1ccccc1NC(=O)c1ccc(NC(=O)CSc2n[nH]c(N)n2)cc1 | · | · | · | 0 | · | ·
CCc1nnc(NC(=O)CSc2nnc3ncccn23)s1 | 35 | 11 | 68* | 1 | 0.6 | 0.3
CC(=O)c1cccc(OCC(=O)c2cc(C)n(-c3cc(C)on3)c2C)c1 | 78* | 2 | 86* | 1 | 0.2 | 0.1
CSc1nc2ccc(NC(=O)C3CC(=O)N(Cc4ccccc4)C3)cc2s1 (stereo unspecified) | 33 | -4 | 16 | -5 | 0.7 | 0.8
C/C(Cl)=C/Cn1c(SCc2ccc(Cl)cc2)nc2c1c(=O)[nH]c(=O)n2C | 36 | 3 | 26 | -1 | 0.6 | 0.7
CCCCOC(=O)C1CCCC(C(=O)OCCCC)N1 (stereo unspecified) | 23 | · | 18 | 0 | 0.8 | 0.8
CCOc1ccc(C(=O)N/N=C/c2cc(Cl)ccc2[N+](=O)[O-])cc1 | · | · | · | -3 | · | ·
CCc1cc(C(=O)Cc2nc3ccccc3[nH]2)c(O)cc1O | 54* | -3 | 87* | -1 | 0.5 | 0.1
